Measured values published in PubChem BioAssay.
Active and inactive are the calls of the source. Unless noted, how the calls were made is not given here.

Columns and labels:
[1] = compounds binding Alexa647 anti-His antibody – biochemical, small-molecule microarray, 635 nm fluorescence, artefact control for SMM control protein annotation, primary screen (AID 1128); conditions: higher = more signal;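 further: score merges feature fluorescence with signal-to-noise for each printed compound spot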
[2] = tested on: Human papillomavirus type 1a E7 protein (residues 1-88); experiment: HPV1a E7 small-molecule binders, primary screen, biochemical, small-molecule microarray, residues 1-88, 635 nm (AID 1129); conditions: small-molecule microarray binding, fluorescence 635 nm; higher = more signal
[3] = biological target: Focal adhesion kinase 1 (Homo sapiens) (UniProt Q05397); experiment: PTK2 protein binding on printed compound slides – biochemical, small-molecule microarray, 635/667 nm fluorescence, BSA, DTT, primary screen (AID 1130); conditions: 635 nm fluorescence, higher = more signal;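 further: composite of spot emission at 667 nm and signal to noise over triplicate slides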
[4] = tested on: Fibrinogen (Alexa647-labelled); experiment: Alexa647-fibrinogen binding to printed small molecules – biochemical, small-molecule microarray, 635/667 nm fluorescence, artefact control for SMM control-protein annotation, profiling panel (AID 1131); conditions: fibrinogen-A647 binding fluorescence, higher = more signal;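 further: z-score merges 667 nm fluorescence with per-spot signal-to-noise over triplicate slides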
[5] = biological target: Follistatin (Homo sapiens) (UniProt P19883); experiment: FST protein binding to printed compounds – biochemical, small-molecule microarray, 635/667 nm fluorescence, primary screen (AID 1132); conditions: 635 nm fluorescence, higher = more signal
[6] = biological target: Fibroblast growth factor 2 (Homo sapiens) (UniProt P09038); experiment: basic fibroblast growth factor binding to printed compounds – biochemical, small-molecule microarray, 635/667 nm fluorescence, primary screen (AID 1133); conditions: FGF2, fluorescence 635/667, higher = more signal
[7] = JC-1 mitochondrial potential readout, lung cancer cells – cell-based, A549, JC-1 fluorescence, basal, 24 h, 100 nL, profiling panel (AID 1138); conditions: higher = more signal;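 further: A549 lung adenocarcinoma cells under basal conditions with no added stimulus; test concentration not given here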
Lefty1 = Lefty1 protein binding to printed compounds – biochemical, small-molecule microarray, 635/667 nm fluorescence, primary screen (AID 1139); conditions: fluorescence 635/667, higher = more signal
[8] = tested on: wheat germ agglutinin (Triticum aestivum), Alexa647-labelled; experiment: Alexa647-WGA lectin binding to printed small molecules – biochemical, small-molecule microarray, 635/667 nm fluorescence, artefact control for SMM control-protein annotation, profiling panel (AID 1140); conditions: WGA-A647 binding, 635 nm fluorescence, higher = more signal;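 further: score merges 667 nm feature emission with signal to noise over triplicate slides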
[9] = biological target: Luciferin 4-monooxygenase (Photinus pyralis) (UniProt P08659); experiment: inhibition of purified Photinus pyralis luciferase – biochemical, luminescence, purified enzyme, 2006 set, primary screen (AID 1141); conditions: purified firefly luciferase, SteadyGlo luminescence, 30 min; higher = more signal, called active from +8 up or from −8 down;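 further: cell-free assay with purified firefly luciferase at 100 ng per well in PBS; test concentration not given here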
[10] = tested on: Wnt5a (protein binding on small-molecule microarray); experiment: small molecules binding Wnt5a protein – biophysical, small-molecule microarray, 635/667 nm fluorescence, primary screen (AID 1142); conditions: 635 nm fluorescence, higher = more signal;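 further: fluorescence read at 667 nm with signal to noise per printed feature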
[11] = ATP-based viability of Huh7 replicon cells – cell-based, CellTiter-Glo luminescence, basal, 48 h, cytotoxicity control for HCV replication inhibitor project, primary screen (AID 1143); conditions: higher = more signal, called active from +8 up or from −8 down;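 further: Huh7 hepatoma cells carrying a hepatitis C replication reporter with no stimulus; test concentration not given here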
[12] = Pseudomonas biofilm growth suppression – PAO1 strain, BacTiter-Glo luminescence, LB-PBS, primary screen (AID 1144); conditions: P. aeruginosa PAO1 biofilm, 12 h, higher = more signal
[13] = basal CRE-LacZ reporter activity in PC12 – cell-based, unstimulated, primary screen (AID 1145); conditions: no forskolin, luminescence, 4.5 h, higher = more signal, called active from +8 up or from −8 down
[14] = forskolin-driven CRE-LacZ activity in PC12 – cell-based, CRE-LacZ reporter, forskolin-stimulated, primary screen (AID 1146); conditions: luminescence, 4.5 h, higher = more signal, called active from +8 up or from −8 down;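 further: PC12 cells with 6xCRE LacZ reporter stimulated by forskolin 10 µM; beta-galactosidase reporter signal reflecting CREB driven transcription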
[15] = biological target: Streptavidin (Streptomyces avidinii) (UniProt P22629); experiment: compounds binding control protein streptavidin – biophysical, small-molecule microarray, 635/667 nm fluorescence, artefact control for SMM compound annotation, primary screen (AID 1147); conditions: higher = more signal;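 further: signal reflects streptavidin binding to arrayed compounds as a control protein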
[16] = probe aInhba binding on compound microarray – biochemical, small-molecule microarray, 635/667 nm fluorescence, primary screen (AID 1148); conditions: higher = more signal;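 further: score merges 667nm spot fluorescence with signal-to-noise for antibody binding to printed compounds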
Torsin-1A (Homo sapiens) [17] = biological target: Torsin-1A (Homo sapiens) (UniProt O14656); experiment: TOR1A wild-type binding on microarray – cell lysate, small-molecule microarray, lysate, 635/667 nm, primary screen (AID 1149); conditions: COS7 hTOR1A-WT lysate, 635 nm fluorescence, higher = more signal
Torsin-1A (Homo sapiens) [18] = biological target: Torsin-1A (Homo sapiens) (UniProt O14656); experiment: torsin A mutant lysate binding on microarrays – cell lysate, small-molecule microarray, COS7 lysate, 635/667 nm fluorescence, primary screen (AID 1150); conditions: COS7 hTOR1A mutant lysate, 635 nm fluorescence, higher = more signal;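 further: score pools 667 nm emission and signal to noise measuring lysate protein binding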
[19] = tested on: Sonic hedgehog protein (Shh); experiment: Sonic hedgehog microarray binding compounds – biochemical, small-molecule microarray, 635/667 nm fluorescence, primary screen (AID 1151); conditions: 635 nm fluorescence, higher = more signal;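 further: Shh protein binding to compounds spotted on small-molecule microarray slides; score combines spot fluorescence intensity with signal-to-noise across triplicate slides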

Chain of Streptavidin (Streptomyces avidinii) (P22629 whole entry, looked up): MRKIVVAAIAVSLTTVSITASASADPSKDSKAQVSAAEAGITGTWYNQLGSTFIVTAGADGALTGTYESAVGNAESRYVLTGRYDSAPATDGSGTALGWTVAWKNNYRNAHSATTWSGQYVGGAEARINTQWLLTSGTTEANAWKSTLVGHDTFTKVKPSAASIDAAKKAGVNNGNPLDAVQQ
Chain of Follistatin (Homo sapiens) (P19883 whole entry, looked up): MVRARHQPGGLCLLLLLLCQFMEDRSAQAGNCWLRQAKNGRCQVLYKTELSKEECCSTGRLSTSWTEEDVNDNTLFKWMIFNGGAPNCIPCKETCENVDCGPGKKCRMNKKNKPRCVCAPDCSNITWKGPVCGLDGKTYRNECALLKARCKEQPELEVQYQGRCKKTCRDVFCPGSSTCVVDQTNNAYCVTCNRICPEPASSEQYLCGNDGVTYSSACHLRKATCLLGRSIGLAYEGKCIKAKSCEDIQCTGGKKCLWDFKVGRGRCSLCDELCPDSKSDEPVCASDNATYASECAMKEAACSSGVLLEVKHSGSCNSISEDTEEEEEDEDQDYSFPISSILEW
Chain of Focal adhesion kinase 1 (Homo sapiens) (Q05397 whole entry, looked up): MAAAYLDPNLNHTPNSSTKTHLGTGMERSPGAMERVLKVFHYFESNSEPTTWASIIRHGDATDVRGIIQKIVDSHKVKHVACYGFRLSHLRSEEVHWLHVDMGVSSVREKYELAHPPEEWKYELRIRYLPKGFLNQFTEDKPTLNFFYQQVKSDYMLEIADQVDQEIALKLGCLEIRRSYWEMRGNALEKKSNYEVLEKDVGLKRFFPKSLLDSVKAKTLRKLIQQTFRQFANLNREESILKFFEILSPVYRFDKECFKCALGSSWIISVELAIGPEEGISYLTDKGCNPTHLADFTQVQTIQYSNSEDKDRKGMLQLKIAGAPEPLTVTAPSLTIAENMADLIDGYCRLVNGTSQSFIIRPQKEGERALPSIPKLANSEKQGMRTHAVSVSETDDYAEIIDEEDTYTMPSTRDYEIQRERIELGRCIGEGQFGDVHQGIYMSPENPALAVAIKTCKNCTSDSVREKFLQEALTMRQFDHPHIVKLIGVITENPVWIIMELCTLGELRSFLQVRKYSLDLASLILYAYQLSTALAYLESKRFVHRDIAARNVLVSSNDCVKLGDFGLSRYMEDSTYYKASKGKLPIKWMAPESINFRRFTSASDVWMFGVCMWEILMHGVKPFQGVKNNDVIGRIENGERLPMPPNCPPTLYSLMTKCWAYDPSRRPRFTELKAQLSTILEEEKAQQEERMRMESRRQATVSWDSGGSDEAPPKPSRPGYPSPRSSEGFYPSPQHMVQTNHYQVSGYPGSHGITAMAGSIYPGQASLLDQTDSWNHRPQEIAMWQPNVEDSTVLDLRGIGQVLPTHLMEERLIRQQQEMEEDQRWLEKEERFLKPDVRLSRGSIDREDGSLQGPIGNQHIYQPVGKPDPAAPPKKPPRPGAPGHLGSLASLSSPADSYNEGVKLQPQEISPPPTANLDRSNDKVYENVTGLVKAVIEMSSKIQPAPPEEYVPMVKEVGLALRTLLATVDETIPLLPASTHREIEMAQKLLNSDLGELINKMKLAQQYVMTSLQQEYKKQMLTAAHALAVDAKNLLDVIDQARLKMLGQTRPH
Chain of Luciferin 4-monooxygenase (Photinus pyralis) (P08659 whole entry, looked up): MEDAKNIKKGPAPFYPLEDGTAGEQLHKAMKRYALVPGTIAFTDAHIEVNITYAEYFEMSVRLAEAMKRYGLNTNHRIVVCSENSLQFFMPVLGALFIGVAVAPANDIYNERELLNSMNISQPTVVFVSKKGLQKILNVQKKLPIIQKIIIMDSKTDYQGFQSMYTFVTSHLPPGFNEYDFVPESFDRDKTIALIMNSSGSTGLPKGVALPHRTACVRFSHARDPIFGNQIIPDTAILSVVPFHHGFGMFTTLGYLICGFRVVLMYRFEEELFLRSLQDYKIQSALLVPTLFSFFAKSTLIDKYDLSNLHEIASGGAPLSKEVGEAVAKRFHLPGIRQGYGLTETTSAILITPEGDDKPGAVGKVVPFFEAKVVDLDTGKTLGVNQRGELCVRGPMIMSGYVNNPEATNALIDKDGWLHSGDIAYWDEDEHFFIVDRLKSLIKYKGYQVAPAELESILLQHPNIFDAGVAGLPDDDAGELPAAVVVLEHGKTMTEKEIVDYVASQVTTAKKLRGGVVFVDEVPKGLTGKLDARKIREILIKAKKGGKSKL
Chain of Torsin-1A (Homo sapiens) (O14656 whole entry, looked up): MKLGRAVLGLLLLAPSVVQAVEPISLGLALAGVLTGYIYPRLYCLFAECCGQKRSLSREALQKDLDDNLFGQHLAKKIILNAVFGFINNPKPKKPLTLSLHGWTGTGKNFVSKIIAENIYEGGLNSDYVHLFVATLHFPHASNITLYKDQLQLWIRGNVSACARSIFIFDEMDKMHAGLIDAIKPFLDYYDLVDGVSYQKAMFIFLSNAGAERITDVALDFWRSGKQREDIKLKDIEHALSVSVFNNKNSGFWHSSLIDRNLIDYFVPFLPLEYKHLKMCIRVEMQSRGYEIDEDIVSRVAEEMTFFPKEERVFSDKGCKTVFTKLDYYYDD
Chain of Fibroblast growth factor 2 (Homo sapiens) (P09038 whole entry, looked up): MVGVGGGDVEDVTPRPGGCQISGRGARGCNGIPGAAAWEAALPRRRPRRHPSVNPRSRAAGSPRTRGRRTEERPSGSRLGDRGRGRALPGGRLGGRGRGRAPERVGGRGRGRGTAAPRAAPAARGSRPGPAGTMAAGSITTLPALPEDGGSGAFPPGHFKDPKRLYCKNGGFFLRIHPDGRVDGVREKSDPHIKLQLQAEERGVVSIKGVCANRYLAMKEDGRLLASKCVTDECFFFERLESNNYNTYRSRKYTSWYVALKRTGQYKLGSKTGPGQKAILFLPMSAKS

Compound	composite z-score [1]	composite z-score [2]	composite z-score [3]	composite z-score [4]	composite z-score [5]	composite z-score [6]	z-score [7]	composite z-score (Lefty1)	composite z-score [8]	z-score [9]	composite z-score [10]	z-score [11]	z-score [12]	z-score [13]	z-score [14]	composite z-score [15]	composite z-score [16]	composite z-score (Torsin-1A (Homo sapiens) [17])	composite z-score (Torsin-1A (Homo sapiens) [18])	composite z-score [19]
COC(=O)C(CC#Cc1ccc2c(c1)[C@]1(C(=O)N2)[C@H](C(=O)N2CCCCCCC2)[C@H]2C(=O)O[C@H](c3ccccc3)[C@H](c3ccccc3)N2[C@@H]1c1ccccc1OCCO)C(=O)OC	3	1.35	4.24	0.654	1.56	0.197	-1.08	1.89	1.73	-0.525 (inactive)	2.44	-3.54 (inactive)	-0.429 (inactive)	-0.141 (inactive)	-0.81 (inactive)	4.06	2.24	3.84	3.73	2.04
CCOC(=O)C=Cc1cccc(OC)c1O	0.447	-0.311	-0.227	0.102	-0.248	-1.13	-1.37	-0.679	0.859	-17.6 (active)	-0.811	-4.11 (inactive)	1.91 (inactive)	0.182 (inactive)	-0.791 (inactive)	-0.432	-0.13	-0.146	0.141	-0.8
CN(C)CCCCCCNC(=O)[C@@H]1C[C@@H]2C(=O)N[C@@H](Cc3ccccc3)C(=O)N2[C@@H]1c1cccc(OCCO)c1	2.13	1.05	1.81	0.105	0.699	0.886	-0.37	0.729	0.346	-0.0196 (inactive)	0.154	0.59 (inactive)	0.0305 (inactive)	-0.122 (inactive)	-1.29 (inactive)	0.0978	-0.0209	1.15	0.885	1.28
CCCCCCC#C[Si](O[C@H](c1ccccc1)c1cn([C@H](C)c2ccccc2)nn1)(C(C)C)C(C)C	0.475	0.386	-0.159	0.574	0.441	0.555	3.27	0.547	0.144	0.425 (inactive)	-0.0509	-0.658 (inactive)	0.121 (inactive)	-0.127 (inactive)	0.15 (inactive)	0.247	-0.361	0.381	1.26	0.573
COc1ccc([Si](C)(C)[C@@H]2[C@@H](CCn3cc([C@H](O)c4ccccc4)nn3)O[C@]3(C(=O)N(C)c4ccccc43)[C@H]2C)cc1	0.214	0.991	0.227	-0.892	0.0274	0.283	-0.0374	0.57	0.0783	0.431 (inactive)	0.0302	-3.85 (inactive)	0.317 (inactive)	1.72 (inactive)	-1.26 (inactive)	-0.0794	-0.0465	-0.507	-0.0593	-0.103
C=CCOC(=O)[C@H]1[C@@H]2C(=O)O[C@@H](c3ccccc3)[C@@H](c3ccccc3)N2[C@@H](c2ccc(OCCOC(=O)[C@@H]3C[C@@H]4C(=O)NCC(=O)N4[C@@H]3c3ccc(O)cc3)cc2)[C@]12C(=O)Nc1ccc(I)cc12	1.59	1.22	2.17	0.597	1.41	1.65	-1.17	1.24	0.763	-0.978 (inactive)	1.07	0.586 (inactive)	0.183 (inactive)	0.0003 (inactive)	-0.53 (inactive)	0.205	-0.125	1.02	1.18	2.04
C=C(CCCC)C(=O)CC[C@@H](OC(=O)c1ccccc1-c1ccccc1C(=O)O)c1ccc(CO)o1	0.39	1.1	-0.248	0.294	1.3	1.31	0.31	1.38	0.445	-3.84 (inactive)	0.233	0.0462 (inactive)	-0.0968 (inactive)	-0.219 (inactive)	0.432 (inactive)	-0.3	0.181	1.29	0.854	1.08
C#C[C@H]1Oc2ccccc2S(=O)(=O)N2CCC[C@@H]12	-0.233	-0.704	-0.434	-0.597	0.963	0.0278	0.092	1.51	-0.719	0.119 (inactive)	-0.0713	-0.0352 (inactive)	-0.0287 (inactive)	0.126 (inactive)	1.3 (inactive)	-0.14	-0.278	0.461	0.512	1.63
COc1ccccc1CN1C(=O)c2ccccc2[C@](Cc2ccccc2I)(C(=O)NC2CC2)[C@@H]1c1ccc(CO)cc1	1.74	1.26	0.646	0.987	1.32	1.55	1.16	1.16	0.52	0.985 (inactive)	0.811	-4.58 (inactive)	-0.0735 (inactive)	0.324 (inactive)	-0.572 (inactive)	0.662	0.0374	0.427	0.71	2.06
Cc1ccc(N2C(=O)c3ccccc3[C@](C)(C(=O)NCCN3CCOCC3)[C@@H]2c2ccc(CO)cc2)nc1	0.267	-1.74	-1.16	-1.02	-0.419	-0.833	-0.807	-1.26	-1.32	0.952 (inactive)	-0.538	-0.28 (inactive)	-0.398 (inactive)	-0.258 (inactive)	-0.37 (inactive)	-0.932	-0.211	-2.51	-1.62	0.465
